Bioassay records deposited in PubChem by The Scripps Research Institute Molecular Screening Center.
GPR151 activ – human GPR151 activation. PathHunter beta-arrestin GPR151 cells, luminescence. activation, % at 11.2 µM. 650,000 tested, 1% active. AID 1508602; in the data active means activation above about 4.9%
Target sequence (Q8TDV0 whole entry, looked up): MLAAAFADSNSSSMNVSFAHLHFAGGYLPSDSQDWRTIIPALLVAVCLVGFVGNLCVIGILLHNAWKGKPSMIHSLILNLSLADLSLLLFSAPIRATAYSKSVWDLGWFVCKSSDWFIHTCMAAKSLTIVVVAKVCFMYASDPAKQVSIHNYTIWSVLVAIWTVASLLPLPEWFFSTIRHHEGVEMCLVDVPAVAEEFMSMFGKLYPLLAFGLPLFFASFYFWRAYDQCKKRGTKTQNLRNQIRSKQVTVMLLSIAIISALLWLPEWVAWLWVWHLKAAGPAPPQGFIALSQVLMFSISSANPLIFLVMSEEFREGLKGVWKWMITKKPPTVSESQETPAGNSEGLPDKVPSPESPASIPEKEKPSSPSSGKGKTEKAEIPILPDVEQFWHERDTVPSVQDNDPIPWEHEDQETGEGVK
TEAD-YAP block – TEAD-YAP interaction inhibition; inhibition, % at 9.12 µM; 640,000 tested, 1.4% active; HEK-TIYL cells, TEAD-Gal4/YAP UAS-luciferase luminescence; AID 1259422; in the data active means inhibition above about 32%
FBW7 activator – human FBW7 E3 ligase activation, primary screen; 650,000 tested, 0.13% active; AlphaScreen FBW7–phospho-cyclin E peptide binding, activator screen; normalized activity (activation), % at 26.1 µM; in the data active means normalized activity above about 1.9%;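 further: purified mutant Fbw7 with reduced substrate affinity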
MITF primary – blocks human microphthalmia-associated transcription factor; AlphaScreen MITF homodimerization, bead proximity signal; 650,000 tested, 0.91% active; inhibition, % at 2.6 µM; in the data active means inhibition above about 50%
MITF inh conf – confirmation of human MITF inhibitors; shares compounds with MITF primary; AlphaScreen MITF homodimerization, biotin/His-MITF beads; inhibition, % at 2.6 µM; 4,700 tested, 16% active; AID 1259372;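 active means inhibition above a cutoff derived from the DMSO control wells, cut at about 28% in these data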;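 further: inhibitors lower the bead chemiluminescence by keeping MITF from dimerizing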
AlphaScreen intf2 – AlphaScreen optical interference, counter-screen; LysRS AlphaScreen counterscreen, signal interference, triplicate; AID 1259376; inhibition, % at 2.6 µM; 4,700 tested, 7.6% active; shares compounds with MITF primary;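 active means inhibition above a cutoff derived from the DMSO control wells, cut at about 30% in these data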
Each line names hits and unclear results; the compound was inactive in the other large screens (follow-up assays come after a bar, where shown). Shown are actives, neighbours in structure and some others; about 3.5% of the full set was active somewhere.

Cc1ccc(NC(=O)Cn2cnc3c(cnn3-c3cccc(C)c3C)c2=O)cc1Cl	none
O=C(CN1C(=O)c2ccccc2C1=O)NC1CCCCC1	MITF primary 52.7 | MITF inh conf inactive | AlphaScreen intf2 inactive
COc1cc(OC)c(OC)cc1CN(C)C1CCN(C)CC1	none
Cc1ccc(C(=O)/C=C/c2ccc(Br)o2)o1	MITF primary 67 | MITF inh conf inactive | AlphaScreen intf2 inactive
CN(C(=O)CCCl)c1nc(-c2ccc(F)cc2)cs1	none
O=C(c1cccnc1)N1CCN(CC2CC=CCC2)CC1 (stereo not given)	MITF primary 71 | MITF inh conf inactive | AlphaScreen intf2 inactive
CCOc1ccccc1OCCN1CC(C)CC(C)C1 (stereo not given)	MITF primary 78 | MITF inh conf inactive | AlphaScreen intf2 inactive
O=C(O)C1CCN(c2nc(-c3ccc(Cl)cc3)cs2)CC1	none
CC(NCC(O)CO)c1ccc(-n2ccnc2)cc1 (stereo not given)	MITF primary 81 | MITF inh conf inactive | AlphaScreen intf2 inactive
COc1ccc(C)cc1NC(=O)NCc1ccco1	none
COc1ccccc1CN1CCN(Cc2ccccn2)CC1	MITF primary 65 | MITF inh conf inactive | AlphaScreen intf2 inactive
Cc1ccc(C(C)CCN2CCC(n3nccc3NC(=O)C(C)(C)C)CC2)o1 (stereo not given)	none
CCCCOC(=O)c1ccc(Nc2nc(C)c([N+](=O)[O-])c(Nc3ccc(C(=O)OCCCC)cc3)n2)cc1	none
Cc1ccc(S(=O)(=O)N2CCN(Cc3ccccc3[N+](=O)[O-])CC2)cc1	MITF primary 78 | MITF inh conf inactive | AlphaScreen intf2 inactive
C1=C(c2ccc3c(c2)OCO3)Nc2ncnn2C1c1cccs1 (stereo not given)	none
O=C1CCC(C(=O)OCCOc2cccc(Br)c2)=NN1	none
COc1ccc(CN2CCCC(C(=O)N3CCCCCC3)C2)cc1OC (stereo not given)	MITF primary 60 | MITF inh conf inactive | AlphaScreen intf2 inactive
Nc1ccc2nc(-c3ccc(Cl)cc3)[nH]c2c1	none
FC(F)(F)c1ccccc1CN1CCN(Cc2cccnc2)CC1	MITF primary 83.1 | MITF inh conf inactive | AlphaScreen intf2 inactive
COc1cc(OC)cc(C(=O)N2CCN(C3CCN(Cc4ccccc4)CC3)CC2)c1	MITF primary 58.5 | MITF inh conf inactive | AlphaScreen intf2 inactive
c1ccc(-n2cnc3c(Nc4ccc5c(c4)OCO5)nc(Nc4ccncn4)nc32)cc1	none
CCc1ccccc1NC(=O)Nc1cccn(Cc2ccccc2Br)c1=O	none
CN1CCC(N(C)Cc2cccc(Cl)c2Cl)CC1	none
COc1ccc(/C=C2\SC(=O)N(CC(=O)Nc3ccc(C)cc3)C2=O)cc1OC	none
C=CCN(CC=C)C(=O)C1CCN(Cc2cc(Br)c(O)c(OC)c2)CC1	MITF primary 69.3 | MITF inh conf inactive | AlphaScreen intf2 inactive
CCCCOC(=O)c1ccc(NC(=O)c2cc(-c3ccc(Br)cc3)nc3ccccc23)cc1	MITF primary 57 | MITF inh conf inactive | AlphaScreen intf2 inactive
O=C(c1ccccc1[N+](=O)[O-])n1cnc2ccccc21	MITF primary 56.0 | MITF inh conf inactive | AlphaScreen intf2 inactive
COc1ccc(CNC(=O)CS(=O)Cc2nc(-c3ccc(OC)cc3)oc2C)cc1 (stereo not given)	none
O=C(Nc1ccc(Nc2ccc(-n3cccn3)nn2)cc1)c1ccccc1Cl	MITF primary 58 | MITF inh conf inactive | AlphaScreen intf2 inactive
Nc1ncnc(N2CCCc3ccccc32)c1[N+](=O)[O-]	none
COCCNC(=O)N1CCN(Cc2nc3ccccc3n2C)CC1	MITF primary 78 | MITF inh conf inactive | AlphaScreen intf2 inactive
Cc1nc(NCCCn2ccnc2)c2ccccc2n1	none
Cc1ccccc1CN1CCN(CC2CC3C=CC2C3)CC1 (stereo not given)	MITF primary 77 | MITF inh conf inactive | AlphaScreen intf2 inactive
COC(F)(C(=O)Oc1cc([N+](=O)[O-])cc2cccnc12)C(F)(F)F (stereo not given)	TEAD-YAP block 43, MITF primary 95 | MITF inh conf 99 | AlphaScreen intf2 101
Cc1ccc(-n2nnnc2-c2nc3ccccc3s2)cc1	none
O=C(O)C1CCCCC1C(=O)Nc1nc2ccc(Cl)cc2s1 (stereo not given)	none
O=C(c1ccncc1)N1CCN(CC2CC=CCC2)CC1 (stereo not given)	MITF primary 73 | MITF inh conf inactive | AlphaScreen intf2 inactive
